KB-V1 cytotox: KB-V1 MDR subline cytotoxicity; Potency, µM (doses to about 46.1 µM), usual class: cytotoxic; 400,000 compounds, 3.4% hits; AID 1347076; KB-V1 MDR cells viability, CellTiter-Glo, 72 h; also: nearly all actives have a fitted effect of over 60% in size
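KB-V1 MDR subline cells in DMEM (phenol-red free, 10% FBS) exposed to compounds in qHTS concentration series for 72 h at 37 degrees C. Viability read by CellTiter-Glo luminescence; concentration-effect curves fitted after normalization and correction.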
HT1080-NT tox: kills 2HG-producing HT-1080-NT fibrosarcoma cells; HT-1080-NT fibrosarcoma viability, CellTiter-Glo ATP luminescence, 48 h; Potency, µM (series often up to 46.1 µM), inactives show at the highest dose activity, negative = less viability, usual class: cytotoxic; 360,000 compounds, 1.6% hits; AID 686970;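 also: NT is the 2HG producing partner of a matched IDH1 knockdown line; 0% = DMSO-treated cells and -100% = media-only wells without cells; nearly all actives have a fitted effect of over 55% in size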
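750 cells/well, RPMI + 5% FBS; 2 h settle, compound pin-transfer, 48 h at 37 degrees C. CellTiter-Glo 10 min RT, luminescence. Normalized to DMSO and media-only wells.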
DT40 TDP1 CPT: DT40-hTDP1 cell growth loss with CPT; chicken DT40 Tdp1-/-;hTDP1 cells + 20 nM CPT, ATP luminescence, 48 h; Potency, µM (top dose mostly 46.2 µM), for inactives: at the top dose activity change, negative = growth inhibition, usual class: inhibitors; 420,000 compounds, 12% hits; also: nearly all actives have a fitted effect of over 55% in size
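Chicken DT40 Tdp1-/- cells stably complemented with human TDP1 were seeded at 400 cells/well in medium containing 20 nM camptothecin, exposed to pin-transferred compounds, and grown at 37 °C for at least 48 hr. Viability was read as ATP luminescence.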
KB-3-1 cytotox: kills parental KB-3-1 adenocarcinoma cells | Potency, µM (series often up to 46.1 µM), usual class: cytotoxic | KB-3-1 viability, CellTiter-Glo ATP luminescence, 72 h | AID 1347075 | 400,000 compounds, 1.4% hits; also: nearly all actives have a fitted effect of over 60% in size
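Multi-concentration cytotoxicity screen in KB-3-1 cells grown in DMEM lacking phenol red with 10% FBS. After 72 h at 37 °C with compound, ATP-dependent luminescence was recorded.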
TDP1 cell noCPT: qHTS for Inhibitors of human tyrosyl-DNA phosphodiesterase 1 (TDP1): qHTS in cells in absence of CPT; AID 686978, 2013; DT40 Tdp1-/- hTDP1 cells, no CPT, ATP luminescence, 48 h; Potency, µM (doses to about 46.2 µM), without a hit: at the highest dose activity change, negative = growth inhibition, actives largely listed as inhibitors; 420,000 compounds, 15% hits; also: nearly all actives have a fitted effect of over 55% in size
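Camptothecin absent (DMSO only). Human TDP1-complemented DT40 knockout cells, 400 cells/well, 37 °C for minimum 48 hr; ATP measured via CellTiter-Glo, 30 min dark incubation, luminescence.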
HT1080 IDH1KD tx: kills HT-1080 cells with IDH1 knockdown; 360,000 compounds, 2% hits; Potency, µM (top dose mostly 46.1 µM), without a hit: at the highest dose activity, negative = toxicity, most hits filed as cytotoxic; HT-1080 IDH1 knockdown viability, ATP luminescence, 48 h; AID 686971;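 also: 0% = DMSO wells and -100% = cell-free medium wells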
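CellTiter-Glo luminescence after 48 h compound exposure at 37 degrees C of IDH1-knockdown HT-1080 cells in 5% FBS RPMI. %Activity scaled between DMSO wells and cell-free media wells, with curves fitted and assigned curve classes.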
The depositor's hits bear a star; i = inactive; ? = inconclusive; / = not tested or not shown; [ ] = another dose, or the depositor's remark. In the library only some 19% were active in any assay of this set; here they are far more common. Calls follow the shape of the dose curve; as a rule, active = well fitted curve in the direction sought with a large enough effect; inconclusive = small, poorly fitted or top-dose-only effect, or another doubt; inactive = no such curve, though single readings can be large; an effect the other way counts as inactive or inconclusive. Unless noted, % is scaled to controls: 0 for no effect and ±100 for the full control effect; potency is read from the fitted curve at half-maximal effect.

SMILES	KB-V1 cytotox	HT1080-NT tox	DT40 TDP1 CPT	KB-3-1 cytotox	TDP1 cell noCPT	HT1080 IDH1KD tx
CCc1ccc(-c2cc(C)no2)cc1S(=O)(=O)NCc1ccccc1OC	i	-12%	?	i	-30%	-4%
C#CCSc1nnnn1-c1cccc(Cl)c1	i	0%	-1%	?	-2%	-1%
CCOC(=O)Cn1c(=O)c2c(nc(N3CCOCC3)n2Cc2ccccc2)n(C)c1=O	/	/	?	/	16µM*	/
COc1ccc(C(=O)NCc2ccc3c(c2)CCN3C(=O)c2ccc(Cl)cc2)c(OC)c1	/	/	18µM*	/	18µM*	/
Cc1[nH]c2ccccc2c1/C=N/Nc1ccc([N+](=O)[O-])cc1	i	9.2µM*	?	i	?	?
COc1ccc(C(=O)Nc2ccc(N(C)Cc3ccccc3)c(C(=O)O)c2)cc1	i	/	-1%	i	-1%	/
O=C(CCSCc1ccc(Cl)cc1)NCc1cccnc1	i	-7%	5%	i	-20%	-7%
CN1c2ccccc2C(C)(C)[C@]12C=Cc1cc(O)ccc1O2	i	?	2.6µM*	?	7.3µM*	18µM*
Cc1cccc(NS(=O)(=O)c2cccc(C(=O)N3CCN(C/C=C/c4ccccc4)CC3)c2)c1	i	-12%	?	i	?	-16%
CCOC(=O)Cn1c(=O)n(CC2CCCO2)c2nc(-c3ccccc3OC)nc(C(N)=O)c21 (stereo unspecified)	/	/	-21%	/	-16%	/
COc1cc(NC(=O)C(NS(=O)(=O)c2ccc3c(c2)CCCC(=O)N3)C(C)C)cc(OC)c1 (stereo unspecified)	i	/	2%	i	-5%	/
COc1ccc2c(c1)C(C)(Cc1ccc(C(=O)c3ccccc3)cc1)C(=O)N2 (stereo unspecified)	i	-22%	?	i	?	-28%
O=C(NCc1ccc(F)cc1)c1cc(C2CCCN(C(=O)CCCc3ccccc3)C2)on1 (stereo unspecified)	i	2%	23µM*	i	?	0%
O=C(Cc1ccccc1)Nc1cccc(N2C(=O)C=CC2=O)c1	i	-12%	5.2µM*	i	4.6µM*	?
COc1cccc(N2C(=O)CSC23C(=O)N(Cc2ccccc2F)c2ccccc23)c1 (stereo unspecified)	?	/	/	i	/	/
Cc1ccc(NC(=O)c2cc(-c3ccco3)on2)cc1	i	-4%	15µM*	i	?	-8%
CCC(CC)C(=O)Nc1cccc(C(=O)Nc2nnc(C)s2)c1	i	1%	11%	i	?	-3%
CCN(CC)S(=O)(=O)c1ccc2oc(C(=O)NCC3COc4ccccc4O3)c(C)c2c1 (stereo unspecified)	?	-30%	?	i	23µM*	?
CC#Cc1cc2c(cc1O)CCC1C2CCC2(C)C(O)CCC12 (stereo unspecified)	?	8.2µM*	2.9µM*	2.6µM*	2.3µM*	?
C/C(=N/NC(=O)c1cccs1)c1cccs1	i	-1%	-11%	i	-8%	8%
CC(NC(=O)c1ccccc1)c1ccc(F)cc1 (stereo unspecified)	i	-3%	-13%	?	-3%	-2%
Cc1ccccc1Oc1nc(-c2ccccn2)nc2ccccc12	9.2µM*	?	4.1µM*	i	5.2µM*	-27%
COc1cc(C(=S)N2CCCC2)ccc1OS(=O)(=O)c1ccc(NC(C)=O)cc1	i	-4%	15µM*	i	?	-11%
Cc1cccn2c(=O)c3cc(C(N)=S)c(=N)n(CCCN4CCOCC4)c3nc12	i	-14%	?	i	?	-4%
O=C(COc1ccc(Cl)cc1Cl)c1ccc[nH]1	i	20%	-18%	?	-14%	20%
SMILES	KB-V1 cytotox	HT1080-NT tox	DT40 TDP1 CPT	KB-3-1 cytotox	TDP1 cell noCPT	HT1080 IDH1KD tx
Cc1ccc(-n2cc(-c3ccccc3)c3c(N4CCCCC4)ncnc32)cc1	/	/	21µM*	/	23µM*	/
O=C(CSc1nnc(C2CCCCC2)n1-c1ccccc1)NCc1ccco1	i	6%	?	i	8.2µM*	3%
COc1cccc(CCNc2ncnc3c2nnn3C)c1	/	/	?	/	8.2µM*	/
Cc1cccc(C)c1-n1c(C)cc(/C=N\Nc2ccc([N+](=O)[O-])cn2)c1C	i	-4%	?	i	15µM*	-18%
COc1ccc(Cl)cc1NC(=O)c1c(NCc2sccc2C)sc2c1CCCC2	/	/	?	/	21µM*	/
COCCn1nnnc1C(c1ccc(OC)cc1OC)N1CCN(c2ccccc2)CC1 (stereo unspecified)	?	2%	-20%	i	-22%	0%
CCOC(=O)c1ccccc1NC(=O)CSc1ncc(CO)n1Cc1ccc(C)cc1	i	/	15µM*	i	-81%	/
COc1cc(-c2cnc3c(NC=O)cc(-c4cccnc4)cn23)cc(OC)c1OC	13µM*	?	2.9µM*	10µM*	2.9µM*	?
COc1ccc(CCC(=O)NCCCNC(=O)CCc2ccc(OC)cc2)cc1	i	16%	?	i	?	13%
C[C@H]1CN([C@@H](C)CO)C(=O)CCCn2nncc2CO[C@H]1CN(C)C(=O)C1CC1	i	7%	-10%	i	?	16%
Cc1ccc(C)c(OC(=O)CSc2nnc(-c3ccc4c(c3)OCO4)o2)c1	i	/	5%	i	-9%	/
COc1cc(OC)cc(-c2nc3nc(C)c(CCC(=O)Nc4ccc(C)cc4C)c(C)n3n2)c1	i	/	4%	i	-26%	/
N#C/C(C(N)=O)=c1/ccc2c(c1)N1C3=C(CCCC3)CC3CCCCC31N=2 (stereo unspecified)	23µM*	-3%	15µM*	?	13µM*	-3%
COc1ccc(NC(=O)Cc2c(C(=O)O)[nH]c3ccccc23)cc1OC	i	/	2%	i	-1%	/
CCC(C)NCC(=O)Nc1ccc(S(N)(=O)=O)cc1 (stereo unspecified)	i	25%	?	i	-33%	23%
Nc1nc(SCc2ccc(Cl)cc2Cl)c2ncn(C3OC(CO)C(O)C3O)c2n1 (stereo unspecified)	i	-7%	17%	?	-25%	-8%
CCOC(=O)C1CCCN(C(=O)c2ccccc2NC(=O)c2nsc3ccccc23)C1 (stereo unspecified)	i	/	16µM*	i	?	/
Cc1cc(C)c(NS(=O)(=O)c2cc(-c3onc(C)c3C)ccc2C)c(C)c1	/	/	13µM*	/	8.2µM*	/
